# Sampled rows, rich in hits. Any-hit rate of the full collection: about 10%.
# hNpr1 antagonist – Natriuretic polypeptide receptor (hNpr1) antagonism - Primary qHTS; HEK293 hNpr1 GloSensor cGMP, ANP-stimulated luminescence; Potency, µM (top dose mostly 46.3 µM), for the others: top-dose activity change, negative = inhibition, usual class: inhibitors; 76,000 tested, 1.6% active; Atrial natriuretic peptide receptor 1 (Homo sapiens), P16066; calls by dose curve; note: nearly all actives have a fitted effect of over 60% in size
# Target sequence (P16066 whole entry, looked up): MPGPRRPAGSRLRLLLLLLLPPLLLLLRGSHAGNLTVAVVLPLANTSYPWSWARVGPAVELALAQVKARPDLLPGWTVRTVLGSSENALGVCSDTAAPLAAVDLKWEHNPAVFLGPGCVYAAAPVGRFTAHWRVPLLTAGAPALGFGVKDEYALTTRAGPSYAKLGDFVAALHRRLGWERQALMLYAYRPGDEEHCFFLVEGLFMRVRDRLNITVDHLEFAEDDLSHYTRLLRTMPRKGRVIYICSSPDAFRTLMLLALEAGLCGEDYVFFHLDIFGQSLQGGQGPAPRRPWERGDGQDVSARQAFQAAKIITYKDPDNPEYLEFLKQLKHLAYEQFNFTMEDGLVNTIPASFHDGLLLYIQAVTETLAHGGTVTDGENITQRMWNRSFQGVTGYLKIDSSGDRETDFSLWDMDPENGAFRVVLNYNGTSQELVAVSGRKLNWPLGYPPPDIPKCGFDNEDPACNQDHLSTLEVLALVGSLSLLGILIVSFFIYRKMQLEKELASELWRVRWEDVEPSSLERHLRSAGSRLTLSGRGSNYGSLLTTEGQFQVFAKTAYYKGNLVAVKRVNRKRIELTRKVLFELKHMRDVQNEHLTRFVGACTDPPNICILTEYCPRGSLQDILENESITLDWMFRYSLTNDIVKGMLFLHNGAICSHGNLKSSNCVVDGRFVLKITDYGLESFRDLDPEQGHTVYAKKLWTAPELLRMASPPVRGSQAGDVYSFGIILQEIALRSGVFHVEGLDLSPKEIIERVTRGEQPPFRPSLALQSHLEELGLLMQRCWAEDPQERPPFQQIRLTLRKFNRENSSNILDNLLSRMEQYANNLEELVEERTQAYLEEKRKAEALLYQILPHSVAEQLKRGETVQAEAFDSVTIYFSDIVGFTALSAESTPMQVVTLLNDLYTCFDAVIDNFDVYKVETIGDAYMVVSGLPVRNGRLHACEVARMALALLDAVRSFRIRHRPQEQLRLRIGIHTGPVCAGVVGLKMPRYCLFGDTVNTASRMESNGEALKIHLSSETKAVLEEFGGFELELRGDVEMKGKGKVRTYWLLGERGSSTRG
#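 HEK293 cells stably expressing human Npr1 and cGMP GloSensor pGS-40F, loaded 2 h with 2% GloSensor reagent, given compound 30 min at room temperature. Luminescence read before and 20 min after 0.1 nM hNppA.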
# HEK293 tox – Cytotoxic Profiling in HEK 293 Cell Line of Diverse Libraries Using Quantitative High-Throughput Screening; 94,000 tested, 6.6% active; HEK 293 viability, ATP luminescence (CellTiter-Glo), 48-72 h; Potency, µM (titrated, usually from 115 µM), inactives show top-dose activity change, negative = cytotoxicity, hits mostly inhibitors; AID 1345083, 2018; note: nearly all actives have a fitted effect of over 60% in size
#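 250 HEK 293 cells/well; compound by pintool; incubated 48 or 72 hr at 37 degree Celsius; CellTiter-Glo added, 10 min RT, luminescence imaged.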
# Luciferase inh – Firefly luciferase inhibition profiling of diverse chemical library using quantitative high-throughput screening. Potency, µM (titrated, usually from 115 µM), usual class: inhibitors. Luciferin 4-monooxygenase (Photinus pyralis), P08659. 76,000 tested, 2.5% active. purified P. pyralis luciferase, luminescence, biochemical; note: nearly all actives have a fitted effect of over 65% in size
#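 Luminescence read by CCD imaging after purified firefly luciferase (10nM final) was added to substrate buffer holding 10uM D-luciferin and 10uM ATP, pH 7.5, pre-dosed with compound.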
# 3T3 cytotox – Cytotoxic Profiling in NIH 3T3 Cell Line of Diverse Libraries Using Quantitative High-Throughput Screening | NIH 3T3 viability, CellTiter-Glo ATP luminescence, 48-72 h | Potency, µM (titrated, usually from 96.7 µM), for the others: top-dose activity change, negative = cytotoxicity, actives largely listed as inhibitors | 94,000 tested, 4.3% active; note: nearly all actives have a fitted effect of over 55% in size
#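 Cytotoxicity was measured by CellTiter-Glo ATP luminescence after 48 or 72 h compound exposure at 37 °C. Mouse NIH 3T3 fibroblasts were seeded at 400 cells/well and dosed by 23 nL pin transfer.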
# GPT2 inhibitor – Primary qHTS assay for inhibitors of Glutamate pyruvate transaminase 2 (GPT2) | Alanine aminotransferase 2 (Homo sapiens), Q8TD30 | AID 1671188, 2021 | Recombinant GPT2, coupled pyruvate oxidase/HRP Amplex Red fluorescence | 100,000 tested, 0.25% active | Potency, µM (series often up to 57.7 µM), inactives show top-dose activity change, negative = inhibition, hits mostly inhibitors; note: nearly all actives have a fitted effect of over 60% in size
#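 Recombinant GPT2 (10ng/uL) with 250uM a-KG and 2mM L-alanine, 30 min at room temperature, in HEPES pH 7.5 buffer. Pyruvate detected by pyruvate oxidase/HRP/Amplex Red fluorescence after 30 min in the dark; AOA (50uM) as positive control.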
# * marks the source's active call; other numbers are inactive results; i = inactive; ? = inconclusive; nt = no result shown; ! = a repeat was not active; [ ] = another dose, or the depositor's remark. Unless noted, calls come from the whole dose curve; as a rule, active = well fitted curve in the direction sought with a large enough effect; inconclusive = small, poorly fitted or top-dose-only effect, or another doubt; inactive = no such curve, though single readings can be large; an effect the other way counts as inactive or inconclusive. % is set by controls: 0 for no effect and ±100 for the full control effect; potency is the fitted concentration of half-maximal effect.
SMILES,hNpr1 antagonist,HEK293 tox,Luciferase inh,3T3 cytotox,GPT2 inhibitor
O=C(c1cccc(Cl)c1)N1CCN(C(=O)c2nc3cccnc3n(C3CC3)c2=O)CC1,nt,2.0%,nt,-26.3%,i
CCOc1cccc(-c2nc(C(=O)Nc3ccc(OC)cc3)cs2)c1,1.8%,?,?,?,i
O=C(NCc1cccs1)C1CCCN1C(=O)c1cccc(-c2ccccn2)c1 (centres undefined),nt,-11.7%,nt,-25.1%,-7.0%
O=C(Nc1ccccc1)N1CCN(C(=O)c2nc3cccnc3n(CCc3ccccc3)c2=O)CC1,nt,-21.6%,nt,?,-6.7%
O=C(c1ccccc1Cl)N1CCN(c2cc(-c3ccccc3)[nH]n2)CC1,-12.9%,20µM*,i,?,?
Cc1ncoc1C(=O)N1CCC(F)(c2nc(-c3ccncc3)no2)CC1,-2.3%,-3.5%,i,3.9%,i
O=C(NCc1ccc(F)cc1)C1CCN(c2nccc(Nc3ccccc3Cl)n2)CC1,nt,?,nt,?,4.2%
O=C(Cc1ccc(F)cc1)N1CCCC(C(=O)N2CCCC2c2nc3ccncc3[nH]2)C1 (centres undefined),nt,-0.2%,nt,-8.2%,i
COc1ccc(NC(=O)CCC2CCN(S(=O)(=O)c3ccccc3F)CC2)c(OC)c1,nt,?,nt,-28.2%,i
COc1ccc(C(=O)N2CCN(Cc3ccc(=O)n(C)c3)CC2)cc1F,1.9%,-18.9%,39.8µM*,-6.4%,i
O=C(CNC(=O)c1cccc(-c2ccc(C(F)(F)F)cc2)c1)NCc1ccc(F)cc1,nt,?,nt,?,i
O=C(c1ccc(F)cc1Cl)N1CCC(n2cc(-c3nc(-c4ccccc4)no3)nn2)CC1,17.8µM*,?,?,?,i
COc1cncc(-c2nc(-c3c(C)noc3C)cc3c2cc(C)n3CCN(C)C)c1,-5.7%[70.6 µM],89.1µM*,i,22.4µM*,i
Cc1cn2c(N)c(Cl)cc(C(=O)NCC3CCN(CC(C)C)CC3)c2n1,nt,nt,nt,nt,-2.6%
Cc1ccc(C)c(CN2C[C@@H]3C(=O)N(CCN4CCc5ccccc5C4)C(=O)[C@@H]3C2)c1,-10.5%,?,i,?,i
OCC1CN(c2ncccn2)CC12CCN(Cc1ccsc1)CC2 (centres undefined),1.5%,-9.6%,i,1.1%,3.8%
O=C(NC1CN(c2ccnc3ccnn23)C1)C1CCCC1,nt,i,nt,0.3%[138 µM],-1.8%[88.5 µM]
COc1ccc(-c2ccnc3nc(-c4cccs4)nn23)cc1OC,-2.0%,?,i,7.08µM*,i
COc1cccc(-c2noc(Nc3cc(OC)c(OC)c(OC)c3)n2)c1,6.6%,44.7µM*,?,?,?
COc1ncc(CN2CCc3c(n(CCOc4ccccc4)n(-c4ccccc4)c3=O)C2)cn1,1.4%,i,i,?,-2.6%
CCOC(=O)N1CC(CN2C(=O)c3c(c(C)nn3-c3ccccc3)C2C2CC2)C1 (centres undefined),nt,35.5µM*,nt,39.8µM*,nt
COCCN(C)C(=O)c1ccc2c(c1)NC(C)(COc1cccnc1)CO2 (centres undefined),?,?,i,?,-3.6%[88.5 µM]
O=C([C@H]1CCCN1C(=O)Nc1ccccc1)N1CCCC(c2nc3ccncc3[nH]2)C1 (some centres undefined),nt,-4.4%,nt,-16.5%,i
CC(C)(C)OC(=O)N1CC(Nc2ccc(O)cc2)C1,nt,44.7µM*,nt,28.2µM*!,-5.5%[88.5 µM]
CC1=C[C@@H](CNC(=O)COCC(=O)O)[C@H](C(C)C)C[C@H]1Cc1nc2ccccc2n1C,-16.1%[70.6 µM],-5.6%[172 µM],i,-28.6%[174 µM],-7.0%[88.5 µM]
SMILES,hNpr1 antagonist,HEK293 tox,Luciferase inh,3T3 cytotox,GPT2 inhibitor
c1ccc(CN(C2CCOCC2)C2CN(Cc3cncs3)C2)cc1,nt,-5.7%,nt,-15.3%,-8.6%
COc1cccc(-c2cc3c(=O)n(CCNC(=O)c4nn(C)c5ccccc45)ccn3n2)c1,-21.2%,?,?,?,i
COc1cccc(-c2c(C(=O)N3CCN(C(C)=O)CC3)nc3sccn23)c1,nt,-1.7%,nt,-11.0%,2.2%
Cc1cnc(C2CCN(CC3CCCCC3)C2)n1Cc1ccccc1 (centres undefined),nt,22.4µM*,nt,20µM*,?
COc1ccc(Nc2ccnc(N3CCC(NC(=O)c4ccc(Cl)cc4)CC3)n2)cc1,nt,?,nt,?,3.0%
CCOc1cc(C(=O)NC2CCN(c3cc(-c4cccs4)[nH]n3)C2)cc(OCC)c1OCC (centres undefined),-4.4%,44.7µM*,i,?,-21.1%
CCOc1ccc(NC(=O)c2cc3c(s2)CN(C2CCCC2)C3)cc1,-19.6%,?,i,?,1.7%
CC(=O)N1CCN(Cc2ccc(-c3cnc4c(OCc5ccccc5)nccn34)cc2)CC1,-87.6%,39.8µM*,?,31.6µM*,2.4%
O=C(NCCNC(=O)c1ccc(-c2cccc(C(F)(F)F)c2)cc1)NC1CCCC1,nt,-20.4%,nt,-27.4%,nt
O=C(NCc1ccc(F)cc1)c1cc(-c2ccc[nH]2)n[nH]1,?,-20.3%,i,-25.5%,2.1%
CCC1Oc2ccc(NC(=O)Cc3ccccc3)cc2CN(Cc2ccc3c(c2)OCO3)C1=O (centres undefined),-15.2%,35.5µM*,i,?,-12.5%
O=c1c2c3c(nn2ccn1Cc1cc(F)cc(F)c1)CCCC3,-3.1%,?,i,?,1.6%
O=C(Nc1ccc(OC(F)(F)F)cc1)N1CCOC[C@H](Oc2ccccc2)C1,?,56.2µM*,i,31.6µM*,-2.1%[88.5 µM]

# Assay outcomes (PubChem)
